Measured values from PMC5700166.
Changes are numbered by the printed parent chain.

Experiments:
Assay in all cases: protein-binding microarray (PBM); PBM: ~300 nM protein, 6 mM HEPES pH 7.8, 80 mM KCl, 0.5 mM EDTA, 0.5 mM EGTA, 6% glycerol, 35 ng/ul poly-dIdC, 1% milk, 1 h, room temperature; Ap Aiptasia and Nv Nematostella (sea anemones) / Co Capsaspora / Aq Amphimedon (sponge) / Dm Drosophila / Hu human; RHD is the Rel homology domain; high values mean tight binding
Details in all cases: dsDNA, one strand shown
GST-Ap-NF-kB RHD = molecular target: T1, GST-Ap-NF-kB RHD (Exaiptasia pallida (Aiptasia), UniProt A0A913YAJ5 2-422)
T1 sequence: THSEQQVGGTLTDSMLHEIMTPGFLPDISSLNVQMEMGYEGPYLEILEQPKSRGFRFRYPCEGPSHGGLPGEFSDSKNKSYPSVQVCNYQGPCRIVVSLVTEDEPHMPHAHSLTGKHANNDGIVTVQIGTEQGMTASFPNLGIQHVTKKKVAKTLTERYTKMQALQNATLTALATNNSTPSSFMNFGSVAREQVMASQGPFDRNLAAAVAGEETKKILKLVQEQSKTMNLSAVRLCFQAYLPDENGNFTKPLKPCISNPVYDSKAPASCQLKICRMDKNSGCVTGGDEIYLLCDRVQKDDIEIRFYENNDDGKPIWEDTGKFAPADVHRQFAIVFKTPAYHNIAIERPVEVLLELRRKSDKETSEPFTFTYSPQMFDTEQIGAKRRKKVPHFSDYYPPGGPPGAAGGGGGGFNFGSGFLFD

[1] = molecular target: T2, GST-Nv-NF-kB (Cys allele) (Nematostella vectensis, UniProt E5G601 2-411)
T2 sequence: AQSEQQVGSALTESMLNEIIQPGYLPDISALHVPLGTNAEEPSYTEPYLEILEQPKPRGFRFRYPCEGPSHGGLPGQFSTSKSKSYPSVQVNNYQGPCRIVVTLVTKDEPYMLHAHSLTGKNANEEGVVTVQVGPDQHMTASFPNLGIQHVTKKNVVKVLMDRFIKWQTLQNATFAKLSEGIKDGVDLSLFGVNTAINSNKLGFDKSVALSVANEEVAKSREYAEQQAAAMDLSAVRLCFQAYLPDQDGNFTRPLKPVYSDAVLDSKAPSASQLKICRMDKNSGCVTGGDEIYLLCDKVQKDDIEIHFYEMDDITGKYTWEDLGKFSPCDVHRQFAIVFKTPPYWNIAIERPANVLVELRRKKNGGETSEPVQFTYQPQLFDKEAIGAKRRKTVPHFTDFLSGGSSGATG

[2] = molecular target: T3, GST-Nv-NF-kB (Ser allele) (Nematostella vectensis, UniProt A7UNT2 2-411)
T3 sequence: T2 sequence with Q21R, C66S, S207N, E215Q, V217A, E225K, A268E, D399E

GST-Co-NF-kB = molecular target: T4, GST-Co-NF-kB (Capsaspora owczarzaki, UniProt F1ARL5 200-546)
T4 sequence: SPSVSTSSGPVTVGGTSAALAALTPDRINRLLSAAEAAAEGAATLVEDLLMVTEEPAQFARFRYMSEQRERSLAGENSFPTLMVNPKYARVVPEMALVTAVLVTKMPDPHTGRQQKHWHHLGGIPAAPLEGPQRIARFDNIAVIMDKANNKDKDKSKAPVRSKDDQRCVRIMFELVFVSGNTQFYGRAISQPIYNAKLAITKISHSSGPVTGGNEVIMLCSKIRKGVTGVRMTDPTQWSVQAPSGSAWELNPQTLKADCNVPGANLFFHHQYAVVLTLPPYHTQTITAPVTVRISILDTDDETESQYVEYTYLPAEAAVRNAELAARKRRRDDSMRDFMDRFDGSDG

GST-Dm-Relish = molecular target: T5, GST-Dm-Relish (Drosophila melanogaster, UniProt Q94527 99-473)
T5 sequence: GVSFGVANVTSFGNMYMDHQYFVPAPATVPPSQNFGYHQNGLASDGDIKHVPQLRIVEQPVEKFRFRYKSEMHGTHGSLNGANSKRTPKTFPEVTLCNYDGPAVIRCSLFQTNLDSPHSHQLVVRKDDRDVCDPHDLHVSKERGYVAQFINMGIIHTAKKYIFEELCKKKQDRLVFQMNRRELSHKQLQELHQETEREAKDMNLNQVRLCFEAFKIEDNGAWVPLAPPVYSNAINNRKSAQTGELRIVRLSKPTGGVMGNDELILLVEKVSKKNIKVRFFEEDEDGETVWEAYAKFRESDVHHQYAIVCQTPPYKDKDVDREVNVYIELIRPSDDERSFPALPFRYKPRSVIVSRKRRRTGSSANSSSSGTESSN

GST-Aq-NF-kB = molecular target: T6, GST-Aq-NF-kB (Amphimedon queenslandica, UniProt A9Y5G7 2-389)
T6 sequence: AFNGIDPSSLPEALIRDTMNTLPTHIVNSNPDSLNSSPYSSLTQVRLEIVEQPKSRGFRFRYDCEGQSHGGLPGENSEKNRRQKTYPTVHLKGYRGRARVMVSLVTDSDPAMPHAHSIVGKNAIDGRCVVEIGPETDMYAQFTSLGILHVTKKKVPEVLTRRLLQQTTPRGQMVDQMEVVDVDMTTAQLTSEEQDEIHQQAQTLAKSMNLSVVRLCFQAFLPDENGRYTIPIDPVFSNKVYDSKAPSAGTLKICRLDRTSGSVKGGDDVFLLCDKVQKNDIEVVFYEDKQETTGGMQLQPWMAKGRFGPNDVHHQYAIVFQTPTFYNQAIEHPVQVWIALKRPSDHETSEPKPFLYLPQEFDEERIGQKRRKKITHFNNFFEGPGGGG

Sequence | binding signal (GST-Ap-NF-kB RHD) [z-score] | binding signal [1] [z-score] | binding signal [2] [z-score] | binding signal (GST-Co-NF-kB) [z-score] | binding signal (GST-Dm-Relish) [z-score] | binding signal (GST-Aq-NF-kB) [z-score]
CCGATTAACATCAGGGAAAAAAATGATGTTAATCGGGTCTTGATTCGCTTGACGCTGCTG | 3.48 | 5.81 | 7.5 | 5.71 | 2.19 | 4.63
CCGATTAACATCAGAAATCCCAATGATGTTAATCGGGTCTTGATTCGCTTGACGCTGCTG | 2.44 | 2.13 | 1.82 | 1.84 | 5.13 | 2.14
CCGATTAACATCAGGCGTTTCCCTGATGTTAATCGGGTCTTGATTCGCTTGACGCTGCTG | 2.18 | 3.27 | 2.59 | 1.83 | 1.54 | 4.39
CCGATTAACATCAGGGGATAATATGATGTTAATCGGGTCTTGATTCGCTTGACGCTGCTG | 5.41 | 5.47 | 7.02 | 5.65 | 2.58 | 4.59
CCGATTAACATCAAACTTTTCCCTGATGTTAATCGGGTCTTGATTCGCTTGACGCTGCTG | 3.37 | 5.66 | 6.83 | 4.78 | 1.45 | 4.63
CCGATTAACATCACGTTTTTCCCTGATGTTAATCGGGTCTTGATTCGCTTGACGCTGCTG | 3.81 | 4.59 | 6.7 | 5.98 | 4.58 | 4.26
CCGATTAACATCACCGTTTTCCCTGATGTTAATCGGGTCTTGATTCGCTTGACGCTGCTG | 3.62 | 4.51 | 6.61 | 4.03 | 2.19 | 3.24
CCGATTAACATCAACGGGAACTCTGATGTTAATCGGGTCTTGATTCGCTTGACGCTGCTG | 2.34 | 1.64 | 1.08 | 1.78 | 1.77 | 2.25
CCGATTAACATCAACATTTTCCCTGATGTTAATCGGGTCTTGATTCGCTTGACGCTGCTG | 3.52 | 5.79 | 8.32 | 4.91 | 1.62 | 3.41
CCGATTAACATCAGGGGAACTCATGATGTTAATCGGGTCTTGATTCGCTTGACGCTGCTG | 6.56 | 6.78 | 7.59 | 5.3 | 6.03 | 4.88
CCGATTAACATCACTCTTTCCCCTGATGTTAATCGGGTCTTGATTCGCTTGACGCTGCTG | 4.86 | 5.44 | 7.19 | 6.1 | 1.95 | 4.18
CCGATTAACATCACATCTTCCCCTGATGTTAATCGGGTCTTGATTCGCTTGACGCTGCTG | 4.99 | 6.11 | 7.12 | 6.39 | 2.45 | 4.78
